# Measured values from PubChem BioAssay AID624126 (The Scripps Research Institute Molecular Screening Center, 2012).
# Where “and” joins values, the source holds several entries; their conditions need not be identical. Identical values can stand only once. About 1,400 (0.39%) of roughly 360,000 compounds were called active. The list comes from a sample in which actives are over-represented; it also holds similar structures and randomly drawn compounds. A number with no mark means an inactive call.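 The calls were made as follows: active = activation above its plate's cutoff, the mean activation of sample wells plus 3 SD; inactive = the rest.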
# Target: Muscarinic acetylcholine receptor M4 (Homo sapiens) (UniProt P08173)
# Sequence (P08173 whole entry, looked up): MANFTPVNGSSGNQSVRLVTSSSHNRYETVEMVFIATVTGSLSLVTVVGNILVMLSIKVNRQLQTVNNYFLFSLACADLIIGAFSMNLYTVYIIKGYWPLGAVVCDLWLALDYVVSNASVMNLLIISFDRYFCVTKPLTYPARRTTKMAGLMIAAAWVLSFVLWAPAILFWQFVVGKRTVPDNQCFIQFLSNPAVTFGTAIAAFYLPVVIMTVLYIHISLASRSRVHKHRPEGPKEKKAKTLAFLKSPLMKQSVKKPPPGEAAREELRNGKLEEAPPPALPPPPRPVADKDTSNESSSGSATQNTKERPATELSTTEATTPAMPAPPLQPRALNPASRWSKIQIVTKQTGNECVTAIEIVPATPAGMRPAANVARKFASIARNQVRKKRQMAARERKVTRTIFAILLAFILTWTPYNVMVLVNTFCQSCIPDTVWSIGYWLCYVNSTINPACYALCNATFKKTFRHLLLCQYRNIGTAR
# Assay: CHRM4 PAMs potentiating acetylcholine calcium signal – CHO-K1 cells, Fluo-8 calcium fluorescence, primary screen (AID 624126)
# Details: CHO-K1 hM4/Gqi5, Fluo-8 calcium fluorescence, ACh EC20; at 3 µM; active compounds read high; 0% = ACh EC20, 100% = maximal ACh
row,Compound,activation
1,COc1cc(C(=O)N2CCN(C3CCC(C)CC3)CC2)cc(OC)c1OC (stereo unspecified),-7.26%
2,Cc1ccc(C(=O)C(C)OC(=O)Cc2n[nH]c(=O)c3ccccc23)cc1C (stereo unspecified),-4.11%
3,COC(=O)c1c(NC(=O)COC(=O)[C@@H](NS(=O)(=O)c2ccccc2)C(C)C)sc2c1CCC2,-4.52%
4,COc1ccc(-n2c(SCC(=O)NCc3ccco3)nnc2-c2c[nH]c3ccccc23)cc1,-1.54%
5,COC(=O)CSc1ncnc2c1cnn2-c1ccc(C)cc1C,1.46%
6,Cc1cccc(OCCC(=O)Nc2ccccc2C(N)=O)c1,0.92%
7,CC(=O)c1sc(N)nc1C,3.44% and -1.75%
8,Cc1c(Cl)cccc1NC(=O)CCC(=O)N/N=C/c1ccco1,4.77%
9,C/C(=N\NC(=O)c1cccc([N+](=O)[O-])c1)c1cccnc1,1.53%
10,Cn1c(SCC(=O)c2ccccc2)ncc(C(=O)Nc2ccc(F)cc2)c1=O,21.6% (active)
11,COc1cccc(C2=CC(=O)C[C@H](c3ccc(F)cc3)C2)c1OC,2.96%
12,COc1ccc(C(=O)CN2C(=O)NC3(CCc4ccccc43)C2=O)c(OC)c1 (stereo unspecified),22.9% (active)
13,CCc1ccccc1NC(=O)CCOc1ccccc1,-7.57%
14,COc1ccc(CCNC(=O)COC(=O)c2cc(=O)c3ccccc3o2)cc1,26.3% (active)
15,NCC(=O)c1cccc2ccc[n+]([O-])c12,17.3% (active)
16,CCn1c(SCC(=O)NC2CC2)nnc1-c1ccccn1,-4.53%
17,CCOC(=O)c1sc(NC(=O)CSc2n[nH]c(CC)n2)nc1C,-9.01%
18,COc1ccc(CCNC(=O)COC(=O)c2ncc(Cl)c(Cl)c2Cl)cc1OC,0.15%
19,CSc1ncccc1C(=O)Nc1cccc(S(=O)(=O)N2CCOCC2)c1,7.64%
20,Cc1ccccc1NC(=O)CCOc1ccccc1,15.2% (active)
21,COc1cc2c(cc1OC)CN(C(C)C(=O)Nc1cccc(S(=O)(=O)N3CCOCC3)c1)CC2 (stereo unspecified),1.73%
22,O=C(NCc1ccncc1)NC12CC3CC(CC(C3)C1)C2,21.2% (active)
23,COC(=O)c1scc(S(=O)(=O)C(C)(C)C)c1-n1cccc1,-11.5%

row,Compound,activation
1,Cn1c2ccccc2c(=O)c2c(=O)n(Cc3ccco3)c(COc3ccccc3)nc21,21.8% (active)
2,N/C(=N\OC(=O)CCc1ccccc1)c1cccnc1,24.5% (active)
3,CCc1ccc(NC(=O)CSc2nnc(-c3cnccn3)n2Cc2ccco2)cc1,-2.71%
4,COc1ccc(C(=O)N/N=C2\CCS(=O)(=O)c3ccc(F)cc32)cc1OC,2.71%
5,COc1ccc(CN2C(=O)C(CC(=O)NC3CCCCC3)CC(C(=O)N3CCOCC3)=C2C)cc1 (stereo unspecified),0.19%
6,COC(=O)c1ccccc1NC(=O)Cn1nc(C(F)(F)F)c2c1CCC2,-1.81%
7,COCCn1c(SCC(=O)Nc2ccc(F)cc2F)nc2c(c1=O)SCC2,0.05%
8,Cc1sc2ncnc(N3CCC(C(=O)Nc4ccc(F)cc4Cl)CC3)c2c1C,45% (active)
9,O=C(NC1CCCC1)C(c1ccc(N2CCOCC2)cc1)N(C(=O)c1ccco1)c1ccccc1F (stereo unspecified),-4.93%
10,CC(C)c1cccc(C(C)C)c1Nc1cn[nH]c1,28.5% (active)
11,COc1cccc(CN(C)CC(=O)Nc2sc3c(c2C#N)CCC3)c1,-0.97%
12,O=C(Nc1ccc2c(c1)OCCO2)C(C1CC1)N1CCC(Cc2ccccc2)CC1 (stereo unspecified),-15.2%
13,CCC(=O)c1cc(F)ccc1OCC(=O)Nc1ccc2c(c1)OCCO2,-4.48%
14,CCOC(=O)C1=C(c2ccccc2)O/C(=C(/C(=O)OC)C(F)(F)F)S1,-8.8%
15,COc1cccc(NC(=O)C2CCCN(c3ncnc4c3nc3n4CCCCC3)C2)c1 (stereo unspecified),-6.71%
16,CC(NS(=O)(=O)c1ccc(OCC(=O)N2CCCC2)cc1)c1ccccc1 (stereo unspecified),1.05%
17,CCCc1cc(=O)[nH]c(SCC(=O)N2CCN(S(=O)(=O)c3ccc(C)cc3C)CC2)n1,-1.77%
18,Cc1c(C=O)c2ccccc2n1CC(=O)O,4.05%
19,COc1ccccc1N1CCN(Cc2cc(OC)c3c(c2)OCO3)CC1,-6.02%
20,COc1ccccc1-n1c(=S)[nH]c2c(sc(=S)n2-c2ccc(C)cc2C)c1=O,2.71%
21,CCOC(=O)c1ccc(S(=O)(=O)N(CCO)Cc2cc3cc(OC)c(OC)cc3[nH]c2=O)cc1,-7.09%
22,Cc1nc2sc(C(c3ccco3)N3CCOCC3)c(O)n2n1 (stereo unspecified),31.4% (active)
23,CCN(CC(=O)NCc1cccs1)C(=O)/C=C/c1ccc(C)cc1,23.5% (active)
